The record followed here is PubChem BioAssay (Tox21).

Results filed as inconclusive are left out. A number with no mark means an inactive call. Calls of active or inactive are those of the source. Calls come from the whole dose curve; as a rule, active = well fitted activation curve with a large enough effect in the repeat runs; inconclusive = weak or mixed curves; inactive = flat fitted curve, though single readings scatter.
% is set by controls: 0 for no effect and ±100 for the full control effect; potency is the fitted concentration of half-maximal effect.

This test can be described thus: A CellTox Green Cytotoxicity Assay to monitor cytotoxicity in HEK293 cells - 40 hour (AID 1224871). Note: nearly all actives have a fitted effect of over 45% in size. The settings on record: CellTox Green fluorescence; series mostly up to 76.8 µM; cytotoxicity increase: at the top concentration. From the text:
National Center for Advancing Translational Sciences [NCATS]
NIH Chemical Genomics Center [NCGC]
U.S. Environmental Protection Agency [EPA]
National Institutes of Environmental Health Sciences [NIEHS]
National Toxicology Program [NTP]
Cell-based models are critical for drug discovery. Determining the natural cytotoxic effects resulting from test compounds is an essential research activity. A CellTox Green Cytotoxicity Assay to monitor cytotoxicity in real time of continues cell culture during 40 hours of the compound treatment was used to screen Tox21 10K library compounds in Hek293 cells. CellTox Green Cytotoxicity Assay is a nonlytic, homogeneous, biofluorescent method to measure cytotoxicity in cell culture after experimental manipulation. The assay system uses a proprietary asymmetric cyanine dye that is excluded from viable cells but preferentially stains the dead cell's DNA. […] Viable cells produce no appreciable increases in fluorescence. Therefore, the fluorescence signal produced by the binding interaction with dead cell DNA is proportional to cytotoxicity.
The mixture of Hek293 cell suspension and reagents were dispensed at 600cells/6 ul/well in 1536-well tissue culture treated black solid bottom plates using a Multidrop dispenser. After the assay plates were incubated at a 37 C/5% CO2 incubator for 5 hours, 23 nL of compounds dissolved in DMSO, positive and negative controls was transferred to the assay plate by a pintool work station. The plates were incubated at 37 C for 40 hours. The fluorescence intensity were measured at 0h, 8h, 16h, 24h, 32h and 40h time points using ViewLux plate reader during compound treatment.
For `C[C@@H]1C[C@H]2[C@@H]3C[C@H](F)C4=CC(=O)C(Cl)=C[C@]4(C)[C@@]3(F)[C@@H](O)C[C@]2(C)[C@@]1(O)C(=O)CO`, the “cytotoxicity increase” value was -18% [at 35.3 µM]. Same read-out and setting: to `CC1=CCC(O)(C(C)C)CC1` (stereo not given) belongs -31.1%; to `CC(=O)NC(=O)c1ccccc1O`, -6.6% [at 35.3 µM]; to `Cc1nc2ccc(CN(C)c3ccc(C(=O)N[C@@H](CCC(=O)O)C(=O)O)s3)cc2c(=O)[nH]1`, 8.78% [at 35.3 µM]. As to `C1CCC2(CCCCO2)OC1`, the “cytotoxicity increase” value is -8.92%. Still for that read-out and setting: with `CCCCCCCC1CCCC1=O` (stereo not given) the figure was 7.33%; with `CCCC(=O)O[C@]1(C(=O)CC)CC[C@H]2[C@@H]3CCC4=CC(=O)CC[C@]4(C)[C@H]3[C@@H](O)C[C@@]21C`, 6.05% [at 35.3 µM]; with `CCN(CC#N)c1cccc(C)c1`, 1.89%.

As for `O=S(=O)(O)c1cccc(S(=O)(=O)O)c1`, the “cytotoxicity increase” value was -3.22%. As to `Cc1ccc(-c2ccccc2C#N)cc1`, the “cytotoxicity increase” value was -6.08% [at 35.3 µM]. The same measure, in the same setting: with `O=C1c2ccccc2C(=O)c2cc(O)ccc21` the figure was -43.1%; with `CCOC(=O)COc1cc(-n2ncc(C(F)(F)F)c(C)c2=O)c(F)cc1Cl`, 2.23%; with `CC(C)c1ccc2ncccc2c1`, 0.451%. Consider `CC(=O)c1cnccn1`, for which the Potency was 16.2 µM (active). Regarding `C[N+]12CCC(CC1)C(OC(=O)C(O)(c1ccccc1)c1ccccc1)C2` (stereo not given), the “cytotoxicity increase” value is 5.41% [at 35.3 µM]. The same measure, in the same setting: to `CCCc1nn(C)c2c(=O)[nH]c(-c3cc(S(=O)(=O)N4CCN(C)CC4)ccc3OCC)nc12` belongs -25.7% [at 35.3 µM]; to `CC1=NN(c2cccc(S(=O)(=O)O)c2)C(=O)C1`, 14.9%. For `CC(=O)C1CCCCC1=O` (stereo not given), the “cytotoxicity increase” value is -17.2%.

As for `CCCCN(CCC(=O)OCC)C(C)=O`, the “cytotoxicity increase” value is -18.3%.

`CC(C)(C#N)Nc1nc(Cl)nc(NC2CC2)n1`: the “cytotoxicity increase” value is -0.813%.

`CO[C@@]1(NC(=O)C(C(=O)O)c2ccc(O)cc2)C(=O)N2C(C(=O)O)=C(CSc3nnnn3C)CO[C@@H]21` (stereo not given in full): the “cytotoxicity increase” value is -17.4% [at 35.3 µM].

For the molecule `O=C(O)CCCC[P+](c1ccccc1)(c1ccccc1)c1ccccc1`, the “cytotoxicity increase” value was 3.27% [at 35.3 µM]. Take `CC1=NN(c2cc(S(=O)(=O)O)ccc2Cl)C(=O)C1N=Nc1ccccc1` (stereo not given): the “cytotoxicity increase” value is 1.63%.

For `O=C(c1ccccc1O)c1ccccc1O`, the Potency is 48.5 µM (active).

With `N[C@H](C(=O)O)[C@@H](O)c1ccc(O)c(O)c1`, the “cytotoxicity increase” value is 1.09% [at 35.3 µM]. For `CC(C)COC(=O)c1ccc(N)cc1`, the “cytotoxicity increase” value was -17.6% [at 35.3 µM]. The same measure, in the same setting: with `CCCCCC(=O)OCCc1ccccc1` the figure was 8.33%.

As to `NS(=O)(=O)Cc1noc2ccccc12`, the “cytotoxicity increase” value is -11.6% [at 35.3 µM]. Still for that read-out and setting: with `CC(C)(N)C#N` the figure was 0.471%. Still for that read-out and setting: to `NC(CCC(=O)O)C(=O)O` (stereo not given) belongs 12.4%. Consider `CCN[C@@H]1C[C@H](N)[C@@H](OC2OC(CN)=CCC2N)[C@H](O)[C@H]1O[C@H]1OC[C@](C)(O)[C@H](NC)[C@H]1O` (stereo not given in full), for which the cytotoxicity increase was 6.9% [at 0.29 µM]. With `CC(C)C(=O)OC(=O)C(C)C`, the “cytotoxicity increase” value was -12.1%.

For `CC(=O)OCC(=O)[C@@]1(O)[C@H](C)C[C@H]2[C@@H]3CCC4=CC(=O)C=C[C@]4(C)[C@@]3(F)[C@@H](O)C[C@@]21C`, the “cytotoxicity increase” value is 11.9% [at 35.3 µM]. Same read-out and setting: with `NC(=O)N1c2ccccc2CC(=O)c2ccccc21` the figure was -15.6% [at 35.3 µM]. As for `O=C(CO)[C@@H](O)[C@H](O)[C@@H](O)CO`, the “cytotoxicity increase” value was 17.5% [at 35.3 µM]. In the case of `NC(=O)NC1N=C([O][Al])NC1=O` (stereo not given), the “cytotoxicity increase” value is 9.12% [at 35.3 µM].

As to `CC(CC=O)CC(C)(C)C` (stereo not given), the “cytotoxicity increase” value was 0.263%. Turning to `CC/C=C\CCOC(C)OCC` (stereo not given), the “cytotoxicity increase” value is -3.44% [at 35.3 µM]. Regarding `CCC(C(=O)NC(=O)NC(C)=O)c1ccccc1` (stereo not given), the “cytotoxicity increase” value is 4.38% [at 35.3 µM].

Regarding `Cc1ncc([C@@H](CCCCCCc2ccc3c(n2)NCCC3)CC(=O)O)cn1`, the “cytotoxicity increase” value is -22.2%.
